For this assay, the system named is Phorbol Ester (mouse). The assay can be described thus: PubChem AID 1788. The following applies: MDS Pharma lead profiling panel, radioligand binding, at 10 µM, stronger effect = higher value.

Each structure is given as a SMILES string. Values without a mark were called inactive. The rule behind the calls is not given here.

Consider one compound from PubChem BioAssay AID1788 (Vanderbilt High Throughput Screening Facility, 2009).

In general, inhibition refers to the drop in the measured response relative to a control, in per cent. Consider `CCOC(=O)N1CCC(NCCNC(=O)c2ccccc2C)CC1`, for which the inhibition was 25%.
